Data: PubChem BioAssay
Active and inactive are the calls of the source. No stated cut-off is given here; in the data, active means inhibition above about 31%; inactive means the rest.

Experiment: yeast transport mutant growth inhibition pilot in 384-well plates, post-Golgi transport modulator project (AID 636)
Details: absorbance 615 nm, about 18 h, stronger effect = higher value

inhibition, inactive:
Cc1c(CNCc2cccs2)c(C(=O)O)c(C)n1Cc1ccccc1 -3.97%
Cc1ccc(OCC(O)Cn2c(NCCc3ccccc3)nc3c2c(=O)[nH]c(=O)n3C)cc1 (stereo unspecified) -3.97%
COC(=O)CN(Cc1ccco1)S(=O)(=O)c1ccccc1 -2.67%
CCc1[nH]nc2c1C1(CCN(C(=O)OCc3ccccc3)CC1)C(C#N)=C(N)O2 -8.9%
Cc1cc(C(=O)Nc2c(C)n(C)n(-c3ccccc3)c2=O)c(C)o1 -8.08%
O=C(NCc1cccs1)c1cc2c(s1)CS(=O)(=O)C2 -4%
Cc1cc(C)nc(-n2nc(C)cc2NC(=O)c2ccc(Br)o2)n1 -3.73%
CCOc1ncccc1C(=O)Nc1ccc(Cl)cc1 1.17%
COc1cccc(NC(=O)C2C3C=CC4(O3)C2C(=O)N(C(C)C)C4C(=O)NC2CCCCC2C)c1 (stereo unspecified) 0.26%
CCOC(=O)Cc1csc(NC(=O)CSc2nnc(C3CC3)n2C)n1 -5.81%
COc1ccccc1OCCOCCn1cnc2ccccc2c1=O -5.75%
O=C(CN1C(=O)CC(c2ccco2)Sc2ccccc21)Nc1ccc2c(c1)OCCO2 (stereo unspecified) -2.76%
CCN1CCc2c(C#N)c(N3CCCCC3)nc(NCc3ccccc3)c2C1 -4.4%
Cn1c(=O)c2c(nc(SCC(=O)N3CCCc4ccccc43)n2C)n(C)c1=O 1.22%
Cc1cccc(CC2CC(=O)N(c3ccccc3)C2=O)c1 (stereo unspecified) -3.77%
CCN(CC)S(=O)(=O)c1cccc(-c2nnc(SCCOc3ccccc3C)o2)c1 -2.6%
